# Source: article PMC7862700, “An all-to-all approach to the identification of sequence-specific readers for epigenetic DNA modifications on cytosine”
# Assays:
# Test in all cases: DAPPL (digital affinity profiling via proximity ligation, sequencing); 10 mM Tris-HCl pH 7.5, 50 mM NaCl, 1 mM DTT, 4% glycerol, room temperature, 30 min; GST-TFs on glutathione beads, 16-mer random dsDNA library, 0.1% formaldehyde crosslink after washing; high values mean tight binding
# Settings in all cases: protein: recombinant; tags: N-terminal GST; dsDNA, one strand shown
# [1] = target: T1, ERF (Homo sapiens, UniProt P50548 1-548)
# T1 sequence: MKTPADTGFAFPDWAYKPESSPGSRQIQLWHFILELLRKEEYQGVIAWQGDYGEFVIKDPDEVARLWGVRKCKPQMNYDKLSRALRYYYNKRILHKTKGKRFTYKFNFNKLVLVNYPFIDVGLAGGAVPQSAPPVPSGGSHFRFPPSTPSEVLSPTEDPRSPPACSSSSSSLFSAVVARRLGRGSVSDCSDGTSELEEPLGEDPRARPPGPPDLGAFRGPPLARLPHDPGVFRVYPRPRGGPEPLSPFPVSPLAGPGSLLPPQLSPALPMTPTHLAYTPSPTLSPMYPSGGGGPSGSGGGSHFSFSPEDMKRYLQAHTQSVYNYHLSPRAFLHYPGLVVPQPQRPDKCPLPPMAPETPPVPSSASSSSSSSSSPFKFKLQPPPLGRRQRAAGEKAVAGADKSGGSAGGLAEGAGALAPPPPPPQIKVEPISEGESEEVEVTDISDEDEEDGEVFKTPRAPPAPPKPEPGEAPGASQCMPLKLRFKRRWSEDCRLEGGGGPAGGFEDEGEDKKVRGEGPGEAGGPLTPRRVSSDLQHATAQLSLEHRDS
# Procedure, shortened: (§1)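 GST fusions of human transcription factors were expressed in yeast and captured with glutathione beads. Once given DNA barcodes and pooled alongside a tag-only sample, they were incubated for 30 min at room temperature with 200 nmole of a random double-stranded 16-mer DNA library in Tris/NaCl/DTT/glycerol buffer, then washed, crosslinked (0.1% formaldehyde), proximity-ligated, PCR-amplified and sequenced on an Illumina NextSeq500. The binding signal of each hexamer is its read frequency for a factor divided by its frequency for the tag-only sample.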
# [2] = target: T2, ETV3L (Homo sapiens, UniProt Q6ZN32 1-361)
# T2 sequence: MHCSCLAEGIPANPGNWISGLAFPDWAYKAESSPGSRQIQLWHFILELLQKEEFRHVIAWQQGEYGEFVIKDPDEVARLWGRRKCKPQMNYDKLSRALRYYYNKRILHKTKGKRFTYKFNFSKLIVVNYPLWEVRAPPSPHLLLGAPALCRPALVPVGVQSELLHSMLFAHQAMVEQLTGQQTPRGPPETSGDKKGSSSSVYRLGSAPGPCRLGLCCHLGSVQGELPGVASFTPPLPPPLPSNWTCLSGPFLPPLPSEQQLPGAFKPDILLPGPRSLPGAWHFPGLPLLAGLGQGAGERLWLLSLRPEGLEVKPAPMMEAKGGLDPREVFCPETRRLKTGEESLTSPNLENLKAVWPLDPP
# Procedure, shortened: as §1
# [3] = target: T3, ETS2 (Homo sapiens, UniProt P15036 1-469)
# T3 sequence: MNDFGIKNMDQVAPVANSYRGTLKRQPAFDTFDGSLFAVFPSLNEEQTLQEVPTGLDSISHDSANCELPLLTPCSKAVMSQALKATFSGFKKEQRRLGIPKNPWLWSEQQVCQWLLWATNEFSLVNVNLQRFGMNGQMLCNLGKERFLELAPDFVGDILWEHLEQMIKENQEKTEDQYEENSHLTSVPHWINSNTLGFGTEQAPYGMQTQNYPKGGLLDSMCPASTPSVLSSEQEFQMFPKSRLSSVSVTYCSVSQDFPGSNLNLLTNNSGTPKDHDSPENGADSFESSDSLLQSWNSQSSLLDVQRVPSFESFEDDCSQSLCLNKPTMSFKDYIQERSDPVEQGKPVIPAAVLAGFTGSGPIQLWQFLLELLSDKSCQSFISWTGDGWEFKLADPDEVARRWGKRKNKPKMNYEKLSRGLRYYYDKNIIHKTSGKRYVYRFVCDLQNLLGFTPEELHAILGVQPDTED
# Procedure, shortened: as §1
# [4] = target: T4, SPDEF (Homo sapiens, UniProt O95238 1-335)
# T4 sequence: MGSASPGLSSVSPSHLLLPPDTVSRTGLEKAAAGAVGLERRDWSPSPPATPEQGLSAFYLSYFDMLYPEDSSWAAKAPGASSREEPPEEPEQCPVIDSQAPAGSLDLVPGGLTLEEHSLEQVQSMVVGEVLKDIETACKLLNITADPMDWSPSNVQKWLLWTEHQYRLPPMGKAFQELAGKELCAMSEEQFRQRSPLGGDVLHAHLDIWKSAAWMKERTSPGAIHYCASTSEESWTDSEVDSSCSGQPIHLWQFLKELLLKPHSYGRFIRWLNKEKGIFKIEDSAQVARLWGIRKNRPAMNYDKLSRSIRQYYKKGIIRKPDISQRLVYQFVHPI
# Procedure, shortened: as §1
# [5] = target: T5, ETV7 (Homo sapiens, UniProt Q9Y603 1-341)
# T5 sequence: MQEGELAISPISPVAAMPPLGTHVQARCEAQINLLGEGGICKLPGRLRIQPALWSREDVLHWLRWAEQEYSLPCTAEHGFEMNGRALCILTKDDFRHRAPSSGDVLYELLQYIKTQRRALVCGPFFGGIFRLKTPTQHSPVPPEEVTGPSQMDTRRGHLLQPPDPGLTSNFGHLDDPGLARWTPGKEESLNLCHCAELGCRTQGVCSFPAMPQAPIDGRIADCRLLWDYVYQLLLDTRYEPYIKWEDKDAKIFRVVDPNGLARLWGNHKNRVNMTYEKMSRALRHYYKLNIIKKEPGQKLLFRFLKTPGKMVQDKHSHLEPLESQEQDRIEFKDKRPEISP
# Procedure, shortened: as §1
# [6] = target: T6, ELF5 (Homo sapiens, UniProt Q9UKW6-2 1-255)
# T6 sequence: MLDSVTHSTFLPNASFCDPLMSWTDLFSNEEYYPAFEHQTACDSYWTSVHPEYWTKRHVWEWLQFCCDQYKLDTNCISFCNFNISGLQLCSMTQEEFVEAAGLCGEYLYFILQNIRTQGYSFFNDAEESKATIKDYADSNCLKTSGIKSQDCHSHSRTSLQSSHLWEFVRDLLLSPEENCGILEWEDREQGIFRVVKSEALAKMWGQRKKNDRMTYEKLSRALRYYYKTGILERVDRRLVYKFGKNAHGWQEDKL
# Procedure, shortened: as §1
# [7] = target: T7, ETV3 (Homo sapiens, UniProt P41162-2 1-143)
# T7 sequence: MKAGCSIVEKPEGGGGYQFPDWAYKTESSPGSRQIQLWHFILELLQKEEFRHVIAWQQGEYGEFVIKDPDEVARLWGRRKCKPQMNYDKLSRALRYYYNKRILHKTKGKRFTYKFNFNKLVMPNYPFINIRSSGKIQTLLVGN
# Procedure, shortened: as §1
# [8] = target: ETV6 (Homo sapiens, UniProt P41212 1-452)
# Sequence of ETV6 (P41212 whole entry): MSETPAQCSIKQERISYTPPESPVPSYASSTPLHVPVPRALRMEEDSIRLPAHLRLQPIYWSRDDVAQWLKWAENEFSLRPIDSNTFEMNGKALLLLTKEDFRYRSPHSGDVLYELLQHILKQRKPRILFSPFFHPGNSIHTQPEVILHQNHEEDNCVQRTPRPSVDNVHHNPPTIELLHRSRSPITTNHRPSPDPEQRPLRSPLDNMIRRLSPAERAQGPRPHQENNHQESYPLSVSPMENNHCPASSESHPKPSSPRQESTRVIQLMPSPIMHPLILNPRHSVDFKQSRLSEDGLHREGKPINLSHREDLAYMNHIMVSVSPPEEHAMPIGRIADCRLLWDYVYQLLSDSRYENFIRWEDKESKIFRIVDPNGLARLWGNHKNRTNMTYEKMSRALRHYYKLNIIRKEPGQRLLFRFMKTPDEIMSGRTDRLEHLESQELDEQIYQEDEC
# Procedure, shortened: as §1
Sequence,binding signal [1],binding signal [2],binding signal [3],binding signal [4],binding signal [5],binding signal [6],binding signal [7],binding signal [8]
TCTTTT,"1.46 fold enrichment (6-mer frequency, TF over GST control)","1.54 fold enrichment (6-mer frequency, TF over GST control)","1.47 fold enrichment (6-mer frequency, TF over GST control)","1.4 fold enrichment (6-mer frequency, TF over GST control)","1.56 fold enrichment (6-mer frequency, TF over GST control)","1.43 fold enrichment (6-mer frequency, TF over GST control)","1.5 fold enrichment (6-mer frequency, TF over GST control)","1.41 fold enrichment (6-mer frequency, TF over GST control)"
TGGTAC,"1.11 fold enrichment (6-mer frequency, TF over GST control)","1.21 fold enrichment (6-mer frequency, TF over GST control)","1.19 fold enrichment (6-mer frequency, TF over GST control)","1.11 fold enrichment (6-mer frequency, TF over GST control)","1.14 fold enrichment (6-mer frequency, TF over GST control)","1.14 fold enrichment (6-mer frequency, TF over GST control)","1.14 fold enrichment (6-mer frequency, TF over GST control)","1.14 fold enrichment (6-mer frequency, TF over GST control)"
TGACCT,"1.66 fold enrichment (6-mer frequency, TF over GST control)","1.83 fold enrichment (6-mer frequency, TF over GST control)","1.72 fold enrichment (6-mer frequency, TF over GST control)","1.74 fold enrichment (6-mer frequency, TF over GST control)","1.75 fold enrichment (6-mer frequency, TF over GST control)","1.73 fold enrichment (6-mer frequency, TF over GST control)","1.59 fold enrichment (6-mer frequency, TF over GST control)","1.66 fold enrichment (6-mer frequency, TF over GST control)"
AACGTC,"1.01 fold enrichment (6-mer frequency, TF over GST control)","1.03 fold enrichment (6-mer frequency, TF over GST control)","1.14 fold enrichment (6-mer frequency, TF over GST control)","1.11 fold enrichment (6-mer frequency, TF over GST control)","1.11 fold enrichment (6-mer frequency, TF over GST control)","1.1 fold enrichment (6-mer frequency, TF over GST control)","1.07 fold enrichment (6-mer frequency, TF over GST control)","1.05 fold enrichment (6-mer frequency, TF over GST control)"
GTCTCT,"1.16 fold enrichment (6-mer frequency, TF over GST control)","1.35 fold enrichment (6-mer frequency, TF over GST control)","1.32 fold enrichment (6-mer frequency, TF over GST control)","1.15 fold enrichment (6-mer frequency, TF over GST control)","1.02 fold enrichment (6-mer frequency, TF over GST control)","1.11 fold enrichment (6-mer frequency, TF over GST control)","1.27 fold enrichment (6-mer frequency, TF over GST control)","1.19 fold enrichment (6-mer frequency, TF over GST control)"
TGTATT,"1.36 fold enrichment (6-mer frequency, TF over GST control)","1.4 fold enrichment (6-mer frequency, TF over GST control)","1.4 fold enrichment (6-mer frequency, TF over GST control)","1.42 fold enrichment (6-mer frequency, TF over GST control)","1.4 fold enrichment (6-mer frequency, TF over GST control)","1.26 fold enrichment (6-mer frequency, TF over GST control)","1.41 fold enrichment (6-mer frequency, TF over GST control)","1.41 fold enrichment (6-mer frequency, TF over GST control)"
CCGAGC,"1.17 fold enrichment (6-mer frequency, TF over GST control)","1.1 fold enrichment (6-mer frequency, TF over GST control)","1.17 fold enrichment (6-mer frequency, TF over GST control)","1.06 fold enrichment (6-mer frequency, TF over GST control)","1.15 fold enrichment (6-mer frequency, TF over GST control)","1.12 fold enrichment (6-mer frequency, TF over GST control)","1.04 fold enrichment (6-mer frequency, TF over GST control)","1.13 fold enrichment (6-mer frequency, TF over GST control)"
GCGCTC,"1.2 fold enrichment (6-mer frequency, TF over GST control)","1.19 fold enrichment (6-mer frequency, TF over GST control)","1.2 fold enrichment (6-mer frequency, TF over GST control)","1.07 fold enrichment (6-mer frequency, TF over GST control)","1.04 fold enrichment (6-mer frequency, TF over GST control)","1.05 fold enrichment (6-mer frequency, TF over GST control)","1.08 fold enrichment (6-mer frequency, TF over GST control)","1.02 fold enrichment (6-mer frequency, TF over GST control)"
ATGCAC,"1.25 fold enrichment (6-mer frequency, TF over GST control)","1.28 fold enrichment (6-mer frequency, TF over GST control)","1.29 fold enrichment (6-mer frequency, TF over GST control)","1.5 fold enrichment (6-mer frequency, TF over GST control)","1.3 fold enrichment (6-mer frequency, TF over GST control)","1.19 fold enrichment (6-mer frequency, TF over GST control)","1.31 fold enrichment (6-mer frequency, TF over GST control)","1.29 fold enrichment (6-mer frequency, TF over GST control)"
TGGCAA,"1.21 fold enrichment (6-mer frequency, TF over GST control)","1.23 fold enrichment (6-mer frequency, TF over GST control)","1.14 fold enrichment (6-mer frequency, TF over GST control)","1 fold enrichment (6-mer frequency, TF over GST control)","1.16 fold enrichment (6-mer frequency, TF over GST control)","1.16 fold enrichment (6-mer frequency, TF over GST control)","1.12 fold enrichment (6-mer frequency, TF over GST control)","1.28 fold enrichment (6-mer frequency, TF over GST control)"
TTTCCA,"1.32 fold enrichment (6-mer frequency, TF over GST control)","1.41 fold enrichment (6-mer frequency, TF over GST control)","1.38 fold enrichment (6-mer frequency, TF over GST control)","1.29 fold enrichment (6-mer frequency, TF over GST control)","1.35 fold enrichment (6-mer frequency, TF over GST control)","1.43 fold enrichment (6-mer frequency, TF over GST control)","1.45 fold enrichment (6-mer frequency, TF over GST control)","1.54 fold enrichment (6-mer frequency, TF over GST control)"
TGATTT,"1.17 fold enrichment (6-mer frequency, TF over GST control)","1.29 fold enrichment (6-mer frequency, TF over GST control)","1.28 fold enrichment (6-mer frequency, TF over GST control)","1.21 fold enrichment (6-mer frequency, TF over GST control)","1.24 fold enrichment (6-mer frequency, TF over GST control)","1.23 fold enrichment (6-mer frequency, TF over GST control)","1.24 fold enrichment (6-mer frequency, TF over GST control)","1.23 fold enrichment (6-mer frequency, TF over GST control)"
